Reference: PubChem BioAssay (NCI)
About 79,000 compounds went through this panel and 15% of them were active in at least one assay; those are over-represented in the sample as a whole. The source made the active and inactive calls. Rule as the data show it: active = growth inhibition above about 70%; inactive = the rest.

Experiment: NCI Yeast Anticancer Drug Screen. Data for the cln2 rad14 strain (AID 165);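 also: 0% = growth equal to vehicle treated cultures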
Conditions: S. cerevisiae cln2 rad14 strain, at 50.0 µM (retest, dose inferred, filed as 5.0), hits give high values
Procedure, shortened: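 Yeast carrying cln2 and rad14 alterations (cell cycle control and DNA damage repair) were exposed to compounds. Growth inhibition was measured against vehicle-treated controls.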

Structure (SMILES)	growth inhibition
C=CC(=O)N1C/C(=C\c2ccc(F)cc2)C(=O)/C(=C/c2ccc(F)cc2)C1	81% (active)
CCOc1ccc2c(c1)n([O-])c1ccccc1[n+]2=O	98% (active)
O=C(/C(Cl)=N/O)c1ccccc1	99% (active)
O=C(NC1CCN(Cc2ccccc2)CC1)c1ccc(I)cc1	88% (active)
O=C1c2ccccc2CCC1C(O)(C(F)(F)F)C(F)(F)F (stereo not given)	11% (inactive)
O=C(C(=O)n1ncc(Cl)c(Cl)c1=O)n1ncc(Cl)c(Cl)c1=O	-15% (inactive)
OC1OCC(OCc2ccccc2)C(OCc2ccccc2)C1OCc1ccccc1 (stereo not given)	59% (inactive)
CN1CCC(OC(=O)c2ccc3ncccc3c2)CC1	2% (inactive)
CCC(c1ccc(O)cc1)C(CC)c1ccc(OCC(N)=O)cc1 (stereo not given)	-22% (inactive)
CCCCCCCC(=O)O[C@H]1[C@H]2[C@@H](CC1(C)C)C(=O)[C@]13O[C@H]1C(=O)[C@]1(CO1)[C@]23C	98% (active)
CN1CCCN(C)C1c1cc([N+](=O)[O-])ccc1O	93% (active)
CCOC(=O)C[n+]1c(C)sc2ccccc21	18% (inactive)
O=C(O)C(CCc1cccc2ccccc12)c1ccccc1 (stereo not given)	96% (active)
O=C1C(Cl)=C(Cl)C(=O)C2CC=CCC12 (stereo not given)	99% (active)
Nc1n[nH]c(=O)c2cccnc12	-13% (inactive)
OC(CBr)c1cc(-c2ccccc2)nc2ccccc12 (stereo not given)	93% (active)
O=C(O)CCCc1ccc2c(c1)CC1(C2)Cc2ccc(CCCC(=O)O)cc2C1	27% (inactive)
CC1=Nc2ccccc2/C1=C\c1c(C)[nH]c2ccccc12	96% (active)
CC(=O)C(C(=N)C#N)C(=O)Nc1ccccc1 (stereo not given)	-2% (inactive)
COc1ccc2nc3cc(Cl)ccc3c(NCCC[N+](C)(C)CCCCCCCCCC[N+](C)(C)CCCNc3c4ccc(Cl)cc4nc4ccc(OC)cc34)c2c1	94% (active)

Structure (SMILES)	growth inhibition
Oc1cc(Cl)cc2c1-c1ccc(Cl)cc1C2O (stereo not given)	97% (active)
CC1(C)OC(=O)C(=NNc2ccccc2[N+](=O)[O-])C(=O)O1	12% (inactive)
Clc1ccc(OCC2CO2)c(Cl)c1 (stereo not given)	40% (inactive)
O=c1ccc([N+](=O)[O-])c[nH]1.[Ag]	100% (active)
O=C1CSC(c2c[nH]c3ccccc23)N1c1cccc(Cl)c1 (stereo not given)	95% (active)
Fc1cccc(NC(=S)SCc2ccco2)c1	45% (inactive)
S=c1[nH]nc(SCc2ccc(Cl)c(Cl)c2)c2[nH]cnc12	-16% (inactive)
Cc1c(Cl)cccc1NC(=O)/C(Cl)=C(\Cl)C(=O)O	3% (inactive)
Nc1ccc2ccc3cccc4ccc1c2c34	99% (active)
O=C(C(/C=N/C(=S)NCc1ccccc1)=C(/O)c1ccccc1)c1ccccc1	87% (active)
C/C(=N\NC(=S)Nc1ccc(Cl)cc1)c1nc2ncccc2[nH]1	99% (active)
O=C(/C=C\c1ccc(Cl)c(Cl)c1)c1cccs1	-3% (inactive)
CC12CC(O)C3C(CCC4CCCCC43C)C1CC/C2=N/O (stereo not given)	-6% (inactive)
CCCn1cc2c(SC)nc(SC)nc2n1	38% (inactive)
Cc1ccc(C2(O)c3ccccc3-c3ccccc32)cc1	99% (active)
C=CCc1ccc2c(C)cc[n+](C)c2c1O	99% (active)
COC(=O)c1nc(NC#N)[nH]c(=O)c1CCCCCc1cnc(NC#N)nc1	1% (inactive)
Cc1c2cnccc2c(C)c2c1c1ccccc1n2CCOC(=O)c1ccccc1	82% (active)
C/C(=N/O)c1ccc2c(c1)C(C)c1ccccc1-2 (stereo not given)	-66% (inactive)
Oc1ccc2ccccc2c1I	99% (active)

Same assay, conditions: S. cerevisiae cln2 rad14 strain, at 50.0 µM, hits give high values

Structure (SMILES)	growth inhibition
C=CC(=O)N1C/C(=C\c2ccc(F)cc2)C(=O)/C(=C/c2ccc(F)cc2)C1	78.5% (active)
CCOc1ccc2c(c1)n([O-])c1ccccc1[n+]2=O	98.1% (active)
O=C(/C(Cl)=N/O)c1ccccc1	58% (inactive)
O=C(NC1CCN(Cc2ccccc2)CC1)c1ccc(I)cc1	77.2% (active)
O=C1c2ccccc2CCC1C(O)(C(F)(F)F)C(F)(F)F (stereo not given)	10.9% (inactive)
O=C(C(=O)n1ncc(Cl)c(Cl)c1=O)n1ncc(Cl)c(Cl)c1=O	13.8% (inactive)
OC1OCC(OCc2ccccc2)C(OCc2ccccc2)C1OCc1ccccc1 (stereo not given)	81.5% (active)
CN1CCC(OC(=O)c2ccc3ncccc3c2)CC1	85.6% (active)
CCC(c1ccc(O)cc1)C(CC)c1ccc(OCC(N)=O)cc1 (stereo not given)	78.8% (active)
CCCCCCCC(=O)O[C@H]1[C@H]2[C@@H](CC1(C)C)C(=O)[C@]13O[C@H]1C(=O)[C@]1(CO1)[C@]23C	90.8% (active)
CN1CCCN(C)C1c1cc([N+](=O)[O-])ccc1O	87.3% (active)
CCOC(=O)C[n+]1c(C)sc2ccccc21	17.6% (inactive)
O=C(O)C(CCc1cccc2ccccc12)c1ccccc1 (stereo not given)	99.3% (active)
O=C1C(Cl)=C(Cl)C(=O)C2CC=CCC12 (stereo not given)	99.1% (active)
Nc1n[nH]c(=O)c2cccnc12	17% (inactive)
OC(CBr)c1cc(-c2ccccc2)nc2ccccc12 (stereo not given)	-24.7% (inactive)
O=C(O)CCCc1ccc2c(c1)CC1(C2)Cc2ccc(CCCC(=O)O)cc2C1	8.65% (inactive)
CC1=Nc2ccccc2/C1=C\c1c(C)[nH]c2ccccc12	74.3% (active)
CC(=O)C(C(=N)C#N)C(=O)Nc1ccccc1 (stereo not given)	33.6% (inactive)
COc1ccc2nc3cc(Cl)ccc3c(NCCC[N+](C)(C)CCCCCCCCCC[N+](C)(C)CCCNc3c4ccc(Cl)cc4nc4ccc(OC)cc34)c2c1	55.8% (inactive)

Structure (SMILES)	growth inhibition
Oc1cc(Cl)cc2c1-c1ccc(Cl)cc1C2O (stereo not given)	81.8% (active)
CC1(C)OC(=O)C(=NNc2ccccc2[N+](=O)[O-])C(=O)O1	29.4% (inactive)
Clc1ccc(OCC2CO2)c(Cl)c1 (stereo not given)	86.5% (active)
O=c1ccc([N+](=O)[O-])c[nH]1.[Ag]	98.2% (active)
O=C1CSC(c2c[nH]c3ccccc23)N1c1cccc(Cl)c1 (stereo not given)	87% (active)
Fc1cccc(NC(=S)SCc2ccco2)c1	61.2% (inactive)
S=c1[nH]nc(SCc2ccc(Cl)c(Cl)c2)c2[nH]cnc12	28.8% (inactive)
Cc1c(Cl)cccc1NC(=O)/C(Cl)=C(\Cl)C(=O)O	99.3% (active)
Nc1ccc2ccc3cccc4ccc1c2c34	62.5% (inactive)
O=C(C(/C=N/C(=S)NCc1ccccc1)=C(/O)c1ccccc1)c1ccccc1	97.7% (active)
C/C(=N\NC(=S)Nc1ccc(Cl)cc1)c1nc2ncccc2[nH]1	87.9% (active)
O=C(/C=C\c1ccc(Cl)c(Cl)c1)c1cccs1	51.6% (inactive)
CC12CC(O)C3C(CCC4CCCCC43C)C1CC/C2=N/O (stereo not given)	50.8% (inactive)
CCCn1cc2c(SC)nc(SC)nc2n1	87.3% (active)
Cc1ccc(C2(O)c3ccccc3-c3ccccc32)cc1	98.2% (active)
C=CCc1ccc2c(C)cc[n+](C)c2c1O	99.5% (active)
COC(=O)c1nc(NC#N)[nH]c(=O)c1CCCCCc1cnc(NC#N)nc1	7% (inactive)
Cc1c2cnccc2c(C)c2c1c1ccccc1n2CCOC(=O)c1ccccc1	75.2% (active)
C/C(=N/O)c1ccc2c(c1)C(C)c1ccccc1-2 (stereo not given)	77.4% (active)
Oc1ccc2ccccc2c1I	92.6% (active)
